Only some compounds are listed: those with a hit (about 7.5% of all), similar ones and a draw of the others.
NPC1 promoter act – NPC1 promoter activation; Huh7 NPC1 promoter luciferase reporter, 24 h; 320,000 compounds, 2.4% hits; Potency, µM (top dose mostly 9.22 µM), inactives show at the highest dose activation, most hits filed as activators; note: % of control where 0% means no effect; nearly all actives have a fitted effect of over 60% in size
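Huh7 cells stably carrying NPC1 promoter–luciferase, plated in Opti-MEM with 10% FBS for 2 h, were exposed to compound in DMSO for 24 h at 37 °C; luciferase reagent was added for 10 min and luminescence read.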
Rab9 prom act – activators of Rab9 promoter. AID 485297. Huh7 Rab9 promoter-luciferase reporter, luminescence, 24 h. 320,000 compounds, 2.8% hits. Potency, µM (series often up to 9.22 µM), without a hit: at the highest dose activation, negative = inhibition, usual class: activators; note: % of control where 0% means no effect; nearly all actives have a fitted effect of over 60% in size
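Using Huh7 cells stably transfected with Rab9 promoter–luciferase, compounds were incubated 24 h at 37 °C, 5% CO2; luciferase luminescence was read 10 min after reagent addition.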
FLuc counter – inhibits or activates purified firefly luciferase, miR-21 counter-screen. AID 588342. purified FLuc, Km substrates, luminescence inhibition. Potency, µM (titrated, usually from 57.5 µM), for the others: at the highest dose activity change, negative = inhibition, hits mostly inhibitors. 360,000 compounds, 6.9% hits;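 note: plate controls were vehicle for no effect and reference inhibitor for full effect; nearly all actives have a fitted effect of over 55% in size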
Target sequence (P08659 whole entry, looked up): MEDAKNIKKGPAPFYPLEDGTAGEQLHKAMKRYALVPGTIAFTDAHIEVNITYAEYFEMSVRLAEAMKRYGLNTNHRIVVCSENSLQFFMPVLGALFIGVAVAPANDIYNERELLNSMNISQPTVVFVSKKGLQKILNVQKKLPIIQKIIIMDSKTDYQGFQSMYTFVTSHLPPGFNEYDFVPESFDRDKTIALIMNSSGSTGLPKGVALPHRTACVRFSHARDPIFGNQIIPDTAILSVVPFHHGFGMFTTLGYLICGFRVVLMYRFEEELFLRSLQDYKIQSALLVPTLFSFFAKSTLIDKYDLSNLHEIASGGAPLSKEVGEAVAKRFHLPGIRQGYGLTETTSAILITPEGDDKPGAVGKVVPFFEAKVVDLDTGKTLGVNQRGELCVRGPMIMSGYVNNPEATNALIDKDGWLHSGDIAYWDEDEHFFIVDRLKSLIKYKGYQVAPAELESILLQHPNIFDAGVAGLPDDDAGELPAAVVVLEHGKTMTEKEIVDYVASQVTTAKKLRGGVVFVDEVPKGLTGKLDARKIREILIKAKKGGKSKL
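Purified P. pyralis luciferase, 10 nM final, with Km-level 10 uM D-luciferin and 10 uM ATP in 50 mM Tris acetate pH 7.5, 10 mM Mg acetate, 0.01% Tween-20, 0.05% BSA; 6-point qHTS titration about 60 µM downward; luminescence read.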
SMN2 splice enh – increases expression of the SMN2 splice variant; Potency, µM (series often up to 46.1 µM), for inactives: top-dose activity change, positive = activation, hits mostly activators; 210,000 compounds, 2.8% hits; HEK293 SMN2-luciferase splicing reporter, luminescence, 30-36 h; note: % of control where 0% means no effect; nearly all actives have a fitted effect of over 55% in size
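qHTS luciferase splicing reporter: luminescence rises when SMN2 exon 7 is included in transfected HEK293 cells. Compound exposure lasted 30-36 h at 37C, with 4.5 mM final sodium butyrate as control, followed by a ONE-Glo read.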
ELG1 genotoxic – genotoxicity induction in ELG1-luciferase HEK293T cells; Potency, µM (highest dose often 46 µM), inactives show top-dose activity change, positive = activation, actives largely listed as activators; 330,000 compounds, 1.3% hits; HEK293T ELG1-luciferase reporter, luminescence, 16 h; note: % of control where 0% means no effect; nearly all actives have a fitted effect of over 60% in size
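16 hr compound incubation (37 °C, 5% CO2) of HEK293T cells carrying luciferase-tagged ELG1; luciferase then measured by ONE-Glo luminescence after 30 min at RT.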
* marks the source's active call; other numbers are inactive results; ? = inconclusive; . = no result given; [ ] = dose if it differs, or a comment. Calls come from the whole dose curve; as a rule, active = well fitted curve in the direction sought with a large enough effect; inconclusive = small, poorly fitted or top-dose-only effect, or another doubt; inactive = no such curve, though single readings can be large; an effect the other way counts as inactive or inconclusive. Potency is the fitted concentration of half-maximal effect.

SMILES | NPC1 promoter act | Rab9 prom act | FLuc counter | SMN2 splice enh | ELG1 genotoxic
CCOc1ccc(/C=C/C(=O)Oc2ccc(OC)cc2)cc1 | -0.6% | 2.5% | ? | . | 2.7%
CC(=O)Oc1cccc(C(=O)Nc2cccc(C(=O)Nc3ccccc3C(=O)O)c2)c1 | 14.2% | 6.4% | ? | . | 2.8%
Cc1ccc2nc(N3C(=O)CNC3=S)sc2c1 | 1.12µM* | ? | 1.51µM* | . | 20.6µM*
Cc1cnc(C(=O)NCc2ccc(Cl)cc2Cl)cn1 | 0.4% | -0.6% | 3.8% | -2.1% | 0.5%
COc1ccc(/C(C)=N/Nc2ccc(C(=O)O)cc2)c(OC)c1 | ? | 1.78µM* | 7.57µM* | 15.8µM* | ?
O=C(CNC(=O)c1ccc(Br)cc1)c1ccccc1 | 2.82µM* | 2µM* | 4.78µM* | . | ?
CN(C)CCSc1nnc(-c2ccccc2)o1 | 23.7% | 29.5% | ? | 10µM* | 13µM*
c1ccc(-c2noc(-c3cccnc3)n2)cc1 | . | . | 9.53µM* | ? | .
Cc1ccc(/C=N/NC(=O)c2ccc(-n3cccc3)cc2)o1 | 0.8% | 7.7% | -1.9% | . | 1.2%
Cc1ccc(-n2nc(C(=O)NCCc3cccc(C)c3)c3c4ccccc4n(C)c3c2=O)cc1 | . | . | 3.8% | -0.1% | .
CC(/C=N/N1CCN(c2ccccc2)CC1)=C\c1ccccc1 | ? | 26.7% | -1.1% | 13.7% | 2.1%
CCN(C(=O)CSc1nc2ccccc2nc1Cc1ccccc1OC)c1ccccc1 | . | . | -15.0% | . | .
O=C(NCc1ccco1)c1cc(-c2cccs2)on1 | 3.16µM* | 2.82µM* | 10.7µM* | ? | ?
CN(CC(=O)Nc1ccc(F)c(F)c1F)C(=O)c1ccc(=O)[nH]c1 | 0.891µM* | 1.12µM* | 4.26µM* | . | 4.61µM*
Cc1cc(C)cc(-n2c(C)cc(/C=N\NC(=O)COc3cccc4cccnc34)c2C)c1 | -1.6% | 1.5% | ? | 3.1% | -3.7%
COc1ccc(C(=O)Nc2nc(CC(=O)NCCc3cccc(OC)c3)cs2)cc1 | 13.8% | 1.2% | 13.5µM* | . | -4.9%
O=C(Nc1cccc(C(=O)O)c1)/C(=C\C=C\c1ccccc1)NC(=O)c1ccccc1 | -0.9% | -3.8% | 13.5µM* | 0.7% | -1.8%
Cc1nn2c3ccccc3nc2c2ccccc12 | 0.6% | -5.1% | ? | 18.4% | 3.6%
CCc1nc(SCC(=O)NCCc2ccccc2)c2c(=O)n(C)c(=O)n(C)c2n1 | -1.1% | 0.3% | -3.2% | . | -2.1%
CC(=O)Nc1cc(-c2ccc(Cl)cc2)[nH]n1 | 3.55µM* | ? | ? | 22.4µM* | ?
CCOc1ccccc1CNC(=O)Cn1c(=O)c2cccn2c2ccc(F)cc21 | . | . | 10.2% | . | .
COCCN=C1NN=C(c2ccc(C)c([N+](=O)[O-])c2)CS1 | 2.82µM* | 4.47µM* | 15.1µM* | 11.2µM* | 18.3µM*
COc1cccc(C2=CC(c3ccc(OC)c(OC)c3OC)n3nnnc3N2)c1 (centres undefined) | 10.5% | 16.2% | -12.7% | . | 22.0%
COc1ccccc1-c1cc(-c2ccccc2)nc(=O)[nH]1 | 1.0% | -2.2% | -0.2% | . | 0.6%
O=C1NC(=S)N/C1=C/c1ccc2c(c1)OCO2 | -5.5% | -13.9% | ? | . | -15.1%
SMILES | NPC1 promoter act | Rab9 prom act | FLuc counter | SMN2 splice enh | ELG1 genotoxic
CC(=O)Nc1cc(C(=O)N2CCc3ccccc3C2)ccc1Sc1ccc(Cl)cc1 | 1.4% | -0.3% | 4.2% | -7.8% | 1.9%
COc1ccc(CNC(=O)c2sc3nc4n(c(=O)c3c2C)CCCCC4)cc1 | . | . | 19µM* | . | .
O=C(NCC1CCCO1)Nc1cccc(Cl)c1 (centres undefined) | 14.9% | 22.3% | ? | 10.8% | ?
CC1=NN(c2ccc(C(=O)O)cc2)C(=O)/C1=C\c1ccc(OC(=O)c2cccs2)cc1 | -5.8% | 1.5% | 23.9µM* | 7.5% | -0.9%
CCN(CC)S(=O)(=O)c1ccc(C)c(NC(=O)Cn2c(=O)cnc3ccccc32)c1 | -4.6% | 4.3% | -6.0% | -31.6% | -6.4%
O=c1oc2ccccc2cc1-c1ccccc1 | 19.4% | ? | ? | 21.4% | ?
Cc1cccc(-c2nc(=S)c3c(o2)CCCC3)c1 | 1.41µM* | 1.41µM* | 3.38µM* | 11.2µM* | ?
Oc1ccc(Br)cc1/C=N/n1cnc2ccccc21 | ? | ? | 8.49µM* | 25.6% | 17.7%
O=C1N=C(N2CCCC2)S/C1=C\C=C\c1ccccc1 | 1.58µM* | 0.562µM* | 0.849µM* | . | 1.64µM*
COc1ccc(S(=O)(=O)N2CCCC(N(C)CCc3ccccc3)C2)cc1OC (centres undefined) | -5.6% | -0.2% | 3.3% | . | -4.2%
CCCC[n+]1ccc(-c2nc3ccc([N+](=O)[O-])cc3[nH]2)cc1 | 22.2% | ? | ? | 11.2µM* | 8.7%
COc1ccccc1NC(=O)c1cnc(SCC(=O)N2CCOCC2)n(C)c1=O | . | . | 7.57µM* | . | .
Cc1c(C)c2ccc(OCC(=O)Nc3cccnc3)cc2oc1=O | 12.9% | 2.7% | ? | . | ?
Nc1ccc(C(=O)N/N=C/c2cccc(Oc3ccccc3)c2)cc1 | -0.5% | 9.3% | 12µM* | . | 4.9%
Cc1cccc(NC(=O)c2ccc(C(=O)c3ccccc3)o2)c1 | 27.2% | ? | 8.49µM* | 15.8µM* | ?
Cc1cc(C)cc(NC(=O)Cn2ncn3c(cc4ccccc43)c2=O)c1 | -1.2% | -4.8% | -2.1% | -2.6% | 6.1%
CCc1cc(C)cc(OCCNC(=O)c2cncc(Br)c2)c1 | -0.6% | -1.6% | 3.1% | -16.0% | -0.9%
COc1ccc(-c2cc(C(=O)Nc3cccnc3)no2)cc1OC | 2.24µM* | ? | 19µM* | 2.9% | ?
O=C(N=Nc1c(O)[nH]c2ccccc12)c1cc(-c2cccs2)[nH]n1 | ? | 16.7% | 12µM* | . | 1.7%
COc1ccc(N2CCN(C3C(=O)c4ccccc4N3C(C)=O)CC2)cc1 (centres undefined) | . | . | -10.8% | . | .

Bioassay records as filed in PubChem BioAssay.
